This is an account of results in PubChem BioAssay (EPA / NIEHS).

One may read the AC50 as the concentration at which the activity in the assay is half-maximal.

Each structure is given as a SMILES string. Active and inactive are the calls of the source. How the source made its calls: active means hit-call score of the fitted dose curve at least 0.9, where 1 is the maximum; inactive means score below 0.9.

Read-out in experiment [1]: Tissue plasminogen activator (tPA), PLAT (gene 5327)
Briefly: BSK_BE3C_tPA: BioMAP Diversity Plus: BE3C Assay for Tissue plasminogen activator (tPA) Biomarker Activity (AID 2283041).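 On outcome: tPA level quantified by ELISA one day after compound addition.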 Conditions: primary human bronchial epithelial cells; actives raise or lower the signal. The procedure, abridged: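 Primary human lung bronchial epithelial cultures receive test chemical; after 24 h, tPA is quantified by ELISA, and gain or loss of signal is fitted bidirectionally relative to DMSO baseline.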

Read-out in experiment [2]: Interleukin-8 (IL8), CXCL8 (gene 3576)
Put plainly: BSK_CASM3C_IL8: BioMAP Diversity Plus: CASM3C Assay for Interleukin-8 (IL8) Biomarker Activity (AID 2283042).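 Further: IL-8 protein level quantified by ELISA.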 Conditions: primary human coronary artery smooth muscle cells; actives raise or lower the signal.

Read-out in experiment [3]: Human Leukocyte Antigen - DR isotype (HLADR), HLA-DRA (gene 3122)
Put plainly: BSK_CASM3C_HLADR: BioMAP Diversity Plus: CASM3C Assay for Human Leukocyte Antigen - DR isotype (HLADR) Biomarker Activity (AID 2283043).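 Further: cell-surface HLA-DR protein level quantified by ELISA.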 Conditions: primary human coronary artery smooth muscle cells; actives raise or lower the signal.

Read-out in experiment [4]: Macrophage colony-stimulating factor (MCSF), CSF1 (gene 1435)
Put plainly: BSK_CASM3C_MCSF: BioMAP Diversity Plus: CASM3C Assay for Macrophage colony-stimulating factor (MCSF) Biomarker Activity (AID 2283044).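 Further: M-CSF protein amount quantified by ELISA after 24 h exposure.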 Conditions: primary human coronary artery smooth muscle cells; actives raise or lower the signal.

Read-out in experiment [5]: Low-density lipoprotein receptor (LDLR), LDLR (gene 3949)
Put plainly: BSK_CASM3C_LDLR: BioMAP Diversity Plus: CASM3C Assay for Low-density lipoprotein receptor (LDLR) Biomarker Activity (AID 2283045).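 Further: LDLR protein level on the cell surface quantified by ELISA.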 The note with it: primary human coronary artery smooth muscle cells; actives raise or lower the signal.

Read-out in experiment [6]: Monocyte Chemoattractant Protein-1 (MCP1), CCL2 (gene 6347)
Put plainly: BSK_CASM3C_MCP1: BioMAP Diversity Plus: CASM3C Assay for Monocyte Chemoattractant Protein-1 (MCP1) Biomarker Activity (AID 2283046).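 Further: MCP-1 level quantified by ELISA 24 h after dosing.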 Conditions: primary human coronary artery smooth muscle cells; actives raise or lower the signal.

A short description of experiment [7]: BSK_CASM3C_Proliferation: Cell Proliferation Assessment in the BioMAP Diversity Plus: CASM3C Assay (AID 2283047).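 Further: sulforhodamine B total protein stain as relative cell number at 560 nm; sub-confluent cells exposed 48 h before staining; fitted both ways against DMSO so gain or loss of cell number.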 Conditions: primary human coronary artery smooth muscle cells.
Read-out in experiment [8]: Monokine induced gamma interferon (MIG), CXCL9 (gene 4283)
Put plainly: BSK_CASM3C_MIG: BioMAP Diversity Plus: CASM3C Assay for Monokine induced gamma interferon (MIG) Biomarker Activity (AID 2283048).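 Further: MIG protein level measured by ELISA.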 Conditions: primary human coronary artery smooth muscle cells; actives raise or lower the signal.

Read-out in experiment [9]: serum amyloid A (SAA), SAA1 (gene 6288)
Put plainly: BSK_CASM3C_SAA: BioMAP Diversity Plus: CASM3C Assay for serum amyloid A (SAA) Biomarker Activity (AID 2283049).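 Further: SAA protein level quantified by ELISA.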 The note with it: primary human coronary artery smooth muscle cells; actives raise or lower the signal.

Experiment [10] can be described thus: BSK_CASM3C_SRB: Viability Assessment in the BioMAP Diversity Plus: CASM3C Assay (AID 2283050).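 Further: total protein by SRB staining as cytotoxicity measure in parallel cultures; cells exposed to compound for 24 h.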 Conditions: primary human coronary artery smooth muscle cells.

Regarding `CCCCCCCCCCCCc1cccc(S(=O)(=O)O)c1`, the concentration at half-maximal activity (AC50) in [1] is 3.92 µM (active). For the same compound, the result in experiment [2], in experiment [3], in experiment [4], in [5], in experiment [6] and in experiment [7] was inactive. Also, the result in [8], in [9] and in experiment [10] was inactive.
For `Cc1ccc(OP(=O)(Oc2ccc(C)cc2C)Oc2ccc(C)cc2C)c(C)c1`, the half-maximal activity concentration (AC50) was 3.86 µM (active) in experiment [1] and 0.0882 µM (active) in [4]. For the same compound, the result in experiment [2], in [3], in [5], in experiment [6], in [7] and in experiment [8] was inactive. Besides, the result in experiment [9] and in experiment [10] was inactive.
As for `CC(C)(C)c1cc([N+](=O)[O-])cc(C(C)(C)C)c1O`, the result in experiment [1], in experiment [2], in experiment [3], in experiment [4], in experiment [5] and in experiment [6] was inactive. The outcome in [7], in [8], in experiment [9] and in experiment [10] was inactive.
In the case of `C=CC(Cl)CCl` (stereo not given), the result in experiment [1], in [2], in experiment [3], in experiment [4], in experiment [5] and in experiment [7] was inactive. Also, the outcome in experiment [8], in experiment [9] and in [10] was inactive. For the same compound, the concentration at half-maximal activity (AC50) in [6] was 0.0777 µM (active).
Consider `C#CCOC(=O)/C=C(C)/C=C/CC(C)CCCC(C)C` (stereo not given), for which the result in experiment [1], in experiment [2], in experiment [4], in experiment [5], in [6] and in [7] was inactive. Moreover, the outcome in experiment [8], in [9] and in experiment [10] was inactive. The half-maximal activity concentration (AC50) in [3] is 3.97 µM (active).
Turning to `CC(C)O.CC(C)O.OCCN(CCO)CCO.OCCN(CCO)CCO.[Ti]`, the result in [1], in experiment [2], in experiment [3], in [4], in experiment [5] and in experiment [6] was inactive. For the same compound, the outcome in experiment [7], in experiment [8], in [9] and in [10] was inactive.
For `CCOC(=O)C(SP(=S)(OC)OC)c1ccccc1` (stereo not given), the outcome in [1], in [2], in experiment [5], in experiment [6], in experiment [8] and in [9] was inactive. For the same compound, the outcome in experiment [10] was inactive. Further, the AC50 in experiment [3], in [4] and in experiment [7] was 20 µM (active) each time.
In the case of `Clc1cccc(Cl)c1Cl`, the outcome in experiment [1], in experiment [2], in experiment [3], in experiment [4], in experiment [5] and in experiment [6] was inactive. For the same compound, the result in experiment [7], in experiment [8], in experiment [9] and in experiment [10] was inactive.
For the compound `O=c1oc2ccccc2c(O)c1C(CC(O)c1ccc(-c2ccc(Br)cc2)cc1)c1ccccc1` (stereo not given), the AC50 in [1] is 0.837 µM (active); in experiment [2], 0.0413 µM (active); in experiment [3], 4.99 µM (active); in experiment [4], 16.3 µM (active); in [5], 19.1 µM (active); in [6] it was 7.44 µM (active). Also, the AC50 in [7] was 19.1 µM (active); in [9], 0.0998 µM (active); in [10] it was 13.9 µM (active). Moreover, in experiment [8], the result was inactive.
As to `Cc1ccccc1OP(=O)(Oc1ccccc1)Oc1ccccc1`, the outcome in experiment [1], in [2], in experiment [3], in [4], in [5] and in experiment [6] was inactive. Besides, the outcome in [7], in experiment [8] and in experiment [9] was inactive. For the same compound, the AC50 in [10] was 8.32 µM (active).
As for `Oc1c(Br)cc(Br)cc1Br`, the result in experiment [1], in experiment [2], in experiment [3], in [4], in [5] and in experiment [6] was inactive. Besides, the result in experiment [7], in experiment [8], in experiment [9] and in [10] was inactive.
On to `CCCCOC(=O)COC(=O)c1ccccc1C(=O)OCCCC`, for which the result in experiment [1], in [2], in experiment [3], in experiment [4], in experiment [5] and in [6] was inactive. The outcome in [7], in [8], in experiment [9] and in [10] was inactive.
Turning to `Cc1cc(Cl)ccc1N`, the result in experiment [1], in experiment [2], in experiment [3], in experiment [4], in [5] and in [6] was inactive. Also, the outcome in experiment [7], in experiment [8], in [9] and in experiment [10] was inactive.
Take `CCC(C)(C#N)N=NC(C)(C#N)CC` (stereo not given): the result in [1], in experiment [2], in [3], in experiment [5], in experiment [6] and in [7] was inactive. Moreover, the outcome in experiment [8], in [9] and in [10] was inactive. In [4], the concentration at half-maximal activity (AC50) is 0.016 µM (active).
Regarding `CN(C)C(=S)S`, the AC50 was 9.34 µM (active) in experiment [1] and 0.791 µM (active) in [7]. Further, the result in experiment [2], in [3], in experiment [4], in [5], in [6] and in experiment [8] was inactive. The outcome in [9] and in [10] was inactive.
`N#CCCC(Br)(C#N)CBr` (stereo not given): the AC50 was 9.86 µM (active) in [1]; 20 µM (active) in [2]; 8.75 µM (active) in experiment [3]; 20 µM (active) in [4]; 12.2 µM (active) in experiment [5]; 20 µM (active) in experiment [6]. Further, the AC50 in experiment [7] was 3.93 µM (active); in experiment [8], 33.8 µM (active); in experiment [9], 11.8 µM (active); in experiment [10], 20 µM (active).
Take `O=C(CCl)NCO`: the result in experiment [1], in experiment [2], in [3], in [4], in experiment [5] and in experiment [6] was inactive. Also, the result in [7], in experiment [8], in experiment [9] and in experiment [10] was inactive.
